{"source": "PubChem BioAssay (NCI)", "note": "This is part of a sample that, as a whole, favours compounds with a hit. Of some 83,000 tested, about 20% had one in any assay.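 In brief: 96-well plates, 48 h treatment, single concentration, percent growth endpoint.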 The source made the active and inactive calls. The calls were made as follows: active = growth percent below 10; inactive = the rest."}
{"system": "PC-3 prostate", "test": "NCI-60 one-dose screen, 48 h (100 = growth as untreated, 0 = no growth, -100 = all killed)", "settings": "10 µM unless noted"}
{"compound": "O=S(=O)(Nc1ccsc1-c1nc(-c2ccccc2)no1)c1cc(Cl)cc(Cl)c1", "growth": "86.7% (inactive)"}
{"compound": "C[C@H]1[C@H]2C3=CC[C@@H]4[C@@]5(C)C/C(=C/c6ccncc6)C(=O)C(C)(C)[C@@H]5CC[C@@]4(C)[C@]3(C)CC[C@@]2(C(=O)N2CCN(C)CC2)CC[C@@H]1C", "growth": "33.9% (inactive)"}
{"compound": "C=C1C(=O)O[C@H]2[C@H]1CC/C(C(=O)NCCCCCCCCNC(=O)/C1=C/CC[C@@]3(C)O[C@H]3[C@H]3OC(=O)C(=C)[C@@H]3CC1)=C\\CC[C@@]1(C)O[C@@H]21", "growth": "74.5% (inactive)"}
{"compound": "CC(C)OC(=O)NNC(=O)c1ccncc1", "growth": "104% (inactive)"}
{"compound": "COc1cc2c(=O)n(CCCn3ccnc3)c3c4cc5c(cc4ccc3c2cc1OC)OCO5", "growth": "11.6% (inactive)"}
{"compound": "COc1cc(/C=C/c2nc(Nc3ccc(S(=O)(=O)Nc4cc(C)on4)cc3)c3ccccc3n2)ccc1O", "growth": "80.4% (inactive)"}
{"compound": "C[C@@H]1CC[C@@H]2[C@@H]1[C@H](OC(=O)/C=C/c1ccccc1)[C@]1(CCCOCCOCCOCCOC(=O)CCCC[C@@H]3SC[C@@H]4NC(=O)N[C@@H]43)C[C@@H](OC(=O)CO)[C@@]2(C)O1", "growth": "97.7% (inactive)"}
{"compound": "O=C(CCCCCCCn1cc(-c2cccnc2)nn1)Nc1ccccc1-c1ccccc1", "growth": "49.3% (inactive)"}
{"compound": "O=C(NCc1cn(Cc2cccc(Oc3ccccc3)c2)nn1)c1cccnc1NCc1ccc(Cl)cc1", "growth": "10% (inactive)"}
{"compound": "CCOC(=O)c1c(C)nc2c(c1N)/C(=C/c1ccc(OC)cc1)C(=O)N2Cc1ccc(F)cc1", "growth": "-52.5% (active)"}
{"compound": "O=C(O)c1ccc(CO)o1", "growth": "105% (inactive)"}
{"compound": "CN(C)CN1CCN(c2ccc3nc(-c4ccc5nc(-c6ccc(C(F)(F)F)cc6)[nH]c5c4)[nH]c3c2)CC1", "growth": "68.4% (inactive)"}
{"compound": "COc1ccc(-c2nc3ccccn3c2/C=C/C(=O)c2cc(OC)c(OC)c(OC)c2)cc1", "growth": "56.2% (inactive)"}
{"compound": "Cc1nc(Nc2ccc(S(=O)(=O)Nc3cc(C)on3)cc2)c2ccccc2n1", "growth": "96.9% (inactive)"}
{"compound": "C#C[C@]1(O)CC[C@H]2[C@@H]3CC=C4c5sc(N=C(N)N)nc5CC[C@]4(C)[C@H]3CC[C@@]21C", "growth": "0.258% (active)"}
{"compound": "Clc1ccc2[nH]c3c(NCCCN4CCOCC4)ncnc3c2c1", "growth": "75.6% (inactive)"}
{"compound": "Cc1cc(C(c2ccccc2)c2ccccc2)ccc1NS(=O)(=O)c1ccccc1", "growth": "83.6% (inactive)"}
{"compound": "COc1cc(NC(=O)c2cccc(-c3cc(=O)c4c(O)c(OC)c(OC)cc4o3)c2)cc(OC)c1OC", "growth": "49.8% (inactive)"}
{"compound": "Cc1ccc(S(=O)(=O)N(CC[C@@H]2C[C@H]2c2cc3ccccc3o2)C(=O)NC2CCCCC2)cc1", "growth": "95.6% (inactive)"}
{"compound": "CC(C)CCC[C@@H](C)[C@H]1CCC2C3=CCC4C(=O)C=CC(=O)C4C3CC[C@@]21C", "note": "(some centres undefined)", "growth": "9.01% (active)"}
{"compound": "Cc1ccc(/C=C(\\C#N)n2nnc3cc(Cl)c(Cl)cc32)cc1", "growth": "12.8% (inactive)"}
{"compound": "COc1cc(C2C=C(c3cccc(NC(C)=O)c3)Nc3ncnn32)cc(OC)c1OC", "note": "(centres undefined)", "growth": "33.3% (inactive)"}
{"compound": "CC(=[N-])N1CCC[C@@H](Nc2c3ccccc3nc3ccccc23)C1.[Cl][Pt].[NH-]CCC[NH-]", "growth": "70.6% (inactive)"}
{"compound": "O=C(/C=C/C12c3ccccc3C(c3ccccc31)C1C(=O)NC(=O)C12)c1ccccc1", "note": "(centres undefined)", "growth": "29.9% (inactive)"}
{"compound": "COc1cc2ccccc2cc1C(=O)NC(=S)Nc1ccc(-c2nc3ccccc3[nH]2)cc1", "growth": "90.6% (inactive)"}
{"system": "SK-MEL-5 melanoma", "test": "NCI-60 one-dose screen, 48 h (100 = growth as untreated, 0 = no growth, -100 = all killed)", "settings": "10 µM unless noted"}
{"compound": "CN(C)CCN1C(=O)c2cccc3c(-c4ccc(-c5nc6c7ccccc7c7ccccc7c6[nH]5)cc4)ccc(c23)C1=O", "growth": "101% (inactive)"}
{"compound": "O=C(Nc1ccc(N2CCCCC2)c(Cl)c1)c1ccc(Br)o1", "growth": "-96.8% (active)"}
{"compound": "COc1ccc(OC)c(Nc2nc3nonc3nc2Nc2cccc(Br)c2)c1", "growth": "-47.8% (active)"}
{"compound": "O=C(NCCN1CCC(O)CC1)c1cc2c(o1)C(=O)c1ccccc1C2=O", "growth": "-99.2% (active)"}
{"compound": "COc1cc(/C=C/C(=O)c2cccc(-n3cc(-c4ccccc4)[nH]c3=O)c2)cc(OC)c1OC", "growth": "-90.1% (active)"}
{"compound": "Fc1ccc(Nc2nc(Nc3ccc(-c4nc5ccccc5[nH]4)cc3)c3cn[nH]c3n2)cc1", "growth": "78.8% (inactive)"}
{"compound": "COc1ccc(-c2nc3sc4c(c3c(=O)[nH]2)CCCC4)c2ccccc12", "growth": "18.1% (inactive)"}
{"compound": "O=[N+]([O-])c1ccccc1C(O)Cc1ccc2ccccc2n1", "note": "(centres undefined)", "growth": "89.9% (inactive)"}
{"compound": "N#Cc1c(NC(=O)c2ccccc2I)sc2c1CCCC2", "growth": "19.2% (inactive)"}
{"compound": "NC(=O)c1c(NC(=O)c2ccc(C(F)(F)F)cc2Cl)sc2c1CCC(=O)C2", "growth": "-91.9% (active)"}
{"compound": "COc1cc(CNC(=O)/C=C/C=C/c2ccc3c(c2)OCO3)ccc1OCc1cn(-c2ccc(Cl)c(Cl)c2)nn1", "growth": "-41.1% (active)"}
{"compound": "CSc1ccc(Cl)c(C(=O)Nc2sccc2C(N)=O)c1", "growth": "95% (inactive)"}
{"compound": "COc1cc(-c2cccc([N+](=O)[O-])c2)c(-c2nc(-c3ccccc3)c(-c3ccccc3)n2C2CC2)cc1OC", "growth": "52.5% (inactive)"}
{"compound": "O=C(/C=C/C12c3ccccc3C(c3ccccc31)C1C(=O)NC(=O)C12)c1ccc(Cl)cc1", "note": "(centres undefined)", "growth": "-61.5% (active)"}
{"compound": "O=S(=O)(Nc1ccsc1-c1nc(-c2ccccc2)no1)c1cc(Cl)cc(Cl)c1", "growth": "93.5% (inactive)"}
{"compound": "C[C@H]1[C@H]2C3=CC[C@@H]4[C@@]5(C)C/C(=C/c6ccncc6)C(=O)C(C)(C)[C@@H]5CC[C@@]4(C)[C@]3(C)CC[C@@]2(C(=O)N2CCN(C)CC2)CC[C@@H]1C", "growth": "87.7% (inactive)"}
{"compound": "C=C1C(=O)O[C@H]2[C@H]1CC/C(C(=O)NCCCCCCCCNC(=O)/C1=C/CC[C@@]3(C)O[C@H]3[C@H]3OC(=O)C(=C)[C@@H]3CC1)=C\\CC[C@@]1(C)O[C@@H]21", "growth": "98.3% (inactive)"}
{"compound": "CC(C)OC(=O)NNC(=O)c1ccncc1", "growth": "114% (inactive)"}
{"compound": "COc1cc2c(=O)n(CCCn3ccnc3)c3c4cc5c(cc4ccc3c2cc1OC)OCO5", "growth": "-75.9% (active)"}
{"compound": "COc1cc(/C=C/c2nc(Nc3ccc(S(=O)(=O)Nc4cc(C)on4)cc3)c3ccccc3n2)ccc1O", "growth": "52.6% (inactive)"}
{"compound": "C[C@@H]1CC[C@@H]2[C@@H]1[C@H](OC(=O)/C=C/c1ccccc1)[C@]1(CCCOCCOCCOCCOC(=O)CCCC[C@@H]3SC[C@@H]4NC(=O)N[C@@H]43)C[C@@H](OC(=O)CO)[C@@]2(C)O1", "growth": "105% (inactive)"}
{"compound": "O=C(CCCCCCCn1cc(-c2cccnc2)nn1)Nc1ccccc1-c1ccccc1", "growth": "30.5% (inactive)"}
{"compound": "O=C(NCc1cn(Cc2cccc(Oc3ccccc3)c2)nn1)c1cccnc1NCc1ccc(Cl)cc1", "growth": "11.3% (inactive)"}
{"compound": "CCOC(=O)c1c(C)nc2c(c1N)/C(=C/c1ccc(OC)cc1)C(=O)N2Cc1ccc(F)cc1", "growth": "-87.9% (active)"}
{"compound": "O=C(O)c1ccc(CO)o1", "growth": "107% (inactive)"}
{"compound": "CN(C)CN1CCN(c2ccc3nc(-c4ccc5nc(-c6ccc(C(F)(F)F)cc6)[nH]c5c4)[nH]c3c2)CC1", "growth": "23.6% (inactive)"}
{"compound": "COc1ccc(-c2nc3ccccn3c2/C=C/C(=O)c2cc(OC)c(OC)c(OC)c2)cc1", "growth": "26.9% (inactive)"}
{"compound": "Cc1nc(Nc2ccc(S(=O)(=O)Nc3cc(C)on3)cc2)c2ccccc2n1", "growth": "99.7% (inactive)"}
{"compound": "C#C[C@]1(O)CC[C@H]2[C@@H]3CC=C4c5sc(N=C(N)N)nc5CC[C@]4(C)[C@H]3CC[C@@]21C", "growth": "-94.9% (active)"}
{"compound": "Clc1ccc2[nH]c3c(NCCCN4CCOCC4)ncnc3c2c1", "growth": "67% (inactive)"}
{"compound": "Cc1cc(C(c2ccccc2)c2ccccc2)ccc1NS(=O)(=O)c1ccccc1", "growth": "94.8% (inactive)"}
{"compound": "COc1cc(NC(=O)c2cccc(-c3cc(=O)c4c(O)c(OC)c(OC)cc4o3)c2)cc(OC)c1OC", "growth": "39.2% (inactive)"}
{"compound": "Cc1ccc(S(=O)(=O)N(CC[C@@H]2C[C@H]2c2cc3ccccc3o2)C(=O)NC2CCCCC2)cc1", "growth": "101% (inactive)"}
{"compound": "CC(C)CCC[C@@H](C)[C@H]1CCC2C3=CCC4C(=O)C=CC(=O)C4C3CC[C@@]21C", "note": "(some centres undefined)", "growth": "-48.5% (active)"}
{"compound": "Cc1ccc(/C=C(\\C#N)n2nnc3cc(Cl)c(Cl)cc32)cc1", "growth": "14% (inactive)"}
{"compound": "COc1cc(C2C=C(c3cccc(NC(C)=O)c3)Nc3ncnn32)cc(OC)c1OC", "note": "(centres undefined)", "growth": "21.6% (inactive)"}
{"compound": "CC(=[N-])N1CCC[C@@H](Nc2c3ccccc3nc3ccccc23)C1.[Cl][Pt].[NH-]CCC[NH-]", "growth": "-84.4% (active)"}
{"compound": "O=C(/C=C/C12c3ccccc3C(c3ccccc31)C1C(=O)NC(=O)C12)c1ccccc1", "note": "(centres undefined)", "growth": "28.8% (inactive)"}
{"compound": "COc1cc2ccccc2cc1C(=O)NC(=S)Nc1ccc(-c2nc3ccccc3[nH]2)cc1", "growth": "42.5% (inactive)"}
